{"source": "PubChem BioAssay (Tox21)", "note": "Records with an inconclusive call do not appear. A number with no mark means an inactive call. Calls of active or inactive are those of the source. Calls come from the whole dose curve; as a rule, active = well fitted inhibition curve with a large enough effect in the signal ratio in the repeat runs (not every such curve was filed as active); inconclusive = weak or mixed curves, or effect the other way; inactive = no such curve, though single readings can be large or run the other way; the % refers to the signal ratio. % is set by controls: 0 for no effect and ±100 for the full control effect."}
{"target": "Estrogen receptor beta (Homo sapiens) (UniProt Q92731)", "sequence (Q92731 whole entry, looked up)": "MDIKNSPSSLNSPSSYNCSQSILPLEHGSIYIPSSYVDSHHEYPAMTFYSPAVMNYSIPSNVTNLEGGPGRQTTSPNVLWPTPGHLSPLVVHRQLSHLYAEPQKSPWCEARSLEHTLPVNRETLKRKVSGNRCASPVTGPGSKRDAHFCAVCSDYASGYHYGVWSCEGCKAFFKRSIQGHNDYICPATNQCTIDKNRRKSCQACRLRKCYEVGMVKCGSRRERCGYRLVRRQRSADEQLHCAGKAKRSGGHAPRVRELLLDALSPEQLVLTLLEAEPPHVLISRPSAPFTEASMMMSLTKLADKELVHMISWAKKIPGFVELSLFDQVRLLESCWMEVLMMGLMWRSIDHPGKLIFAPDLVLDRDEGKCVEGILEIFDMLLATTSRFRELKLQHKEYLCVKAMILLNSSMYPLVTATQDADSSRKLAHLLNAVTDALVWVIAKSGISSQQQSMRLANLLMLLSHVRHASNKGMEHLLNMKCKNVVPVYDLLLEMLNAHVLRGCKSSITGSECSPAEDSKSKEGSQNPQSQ", "assay": "qHTS assay to identify small molecule antagonists of the estrogen receptor beta (ER-beta) signaling pathway (AID 1259378)", "conditions": "ER-beta-UAS-bla HEK293T, beta-lactamase FRET ratio, 16 h; series mostly up to 92.4 µM; activity, negative = inhibition: at the top concentration", "from_the_text": "National Center for Advancing Translational Sciences [NCATS]\nNIH Chemical Genomics Center [NCGC]\nU.S. Environmental Protection Agency [EPA]\nNational Institutes of Environmental Health Sciences [NIEHS]\nNational Toxicology Program [NTP]\nU.S. Food and Drug Administration [FDA]\nEstrogen receptor (ER), a nuclear hormone receptor, plays an important role in development, metabolic homeostasis and reproduction. Two subtypes of ER, ER-alpha and ER-beta, have similar expression patterns with some uniqueness in both types. Endocrine disrupting chemicals (EDCs) and their interactions with steroid hormone receptors like ER causes disruption of normal endocrine function. To identify the compounds that inhibit ER signaling, an ER-beta-UAS-bla GripTite cell line (Life Technologies, Madison, WI, USA) containing a beta-lactamase reporter gene under the control of an UAS response element was used to screen Tox21 10K compound library.\nTox21 Assay Protocol Summary:\nER-beta-UAS-bla HEK293T cells were dispensed at 2,000 cells/4 uL of assay medium containing 2% charcoal stripped FBS per well into black wall/clear-bottom 1536-well plates using a Multidrop Combi (ThermoFisher Scientific, Waltham, MA) dispenser. After the assay plates were incubated at a 37C and 5% CO2 for 6 hr, 23 nL of compounds dissolved in DMSO, positive controls or DMSO only was transferred to the assay plate by a Pintool station (Kalypsys, San Diego, CA), followed by addition of 1 uL (1nM as final concentration) of 17-beta-estradiol (E2) in assay medium using a BioRAPTR FRD (Flying Reagent Dispenser, Aurora Discovery, San Diego, CA). The plates were incubated at 37C and 5% CO2 for 16 hr. Then 1 uL of LiveBLAzerTM B/G FRET substrate was added using a Flying Reagent Dispenser, the plates were incubated at room temperature for 2 hours, and fluorescence intensity was measured by an Envision plate reader (PerkinElmer, Shelton, CT)."}
{"smiles": "Cc1cc(Cl)ccc1OC(C)C(=O)O", "note": "(stereo not given)", "outcome": "inactive"}
{"smiles": "Nc1cc(Cl)cc(Cl)c1", "outcome": "inactive"}
{"smiles": "COC(=O)Nc1cccc(OC(=O)Nc2cccc(C)c2)c1", "outcome": "inactive"}
{"smiles": "CN(C)C(=O)Nc1cccc(C(F)(F)F)c1", "outcome": "inactive"}
{"smiles": "COP(=S)(OC)SCN1C(=O)c2ccccc2C1=O", "outcome": "inactive"}
{"smiles": "CN(C)NC(=O)CCC(=O)O", "outcome": "inactive"}
{"smiles": "CNCC(O)c1ccc(O)cc1", "note": "(stereo not given)", "outcome": "inactive"}
{"smiles": "O=C(O)COc1ccccc1", "outcome": "inactive"}
{"smiles": "Nc1ccc(N)cc1", "activity, negative = inhibition": "1.7% [at 42.5 µM]"}
{"smiles": "ClCCOCCCl", "outcome": "inactive"}
{"smiles": "CSc1nnc(C(C)(C)C)c(=O)n1N", "outcome": "inactive"}
{"smiles": "O=[N+]([O-])c1ccc(Cl)cc1", "outcome": "inactive"}
{"smiles": "N#Cc1ccccn1", "outcome": "inactive"}
{"smiles": "CNC(=O)O/N=C/C(C)(C)S(C)(=O)=O", "outcome": "inactive"}
{"smiles": "CCNc1nc(Cl)nc(NC(C)C)n1", "outcome": "inactive"}
{"smiles": "Cc1ccc(O)c(C)c1", "outcome": "inactive"}
{"smiles": "CC(=O)/C=C/c1ccccc1", "outcome": "inactive"}
{"smiles": "CCOc1ccc(N)cc1", "activity, negative = inhibition": "-11.8%"}
{"smiles": "C=CC#N", "outcome": "inactive"}
{"smiles": "CN(C)C(=O)C(c1ccccc1)c1ccccc1", "outcome": "inactive"}
{"smiles": "CN1C(=O)CCS(=O)(=O)C1c1ccc(Cl)cc1", "note": "(stereo not given)", "outcome": "inactive"}
{"smiles": "Cc1cccc(C)c1NC(=O)CN1CCCC1=O", "outcome": "inactive"}
{"smiles": "C=CC(=O)OCC(CC)CCCC", "note": "(stereo not given)", "outcome": "inactive"}
{"smiles": "NNc1ccccc1", "activity, negative = inhibition": "-11.8% [at 42.5 µM]"}
{"smiles": "c1ccc2c(c1)CCCC2", "outcome": "inactive"}
{"smiles": "CCSC(=O)N1CCCCCC1", "outcome": "inactive"}
{"smiles": "COP(=S)(OC)Oc1ccc(SC)c(C)c1", "outcome": "inactive"}
{"smiles": "O=[N+]([O-])c1cc([As](=O)(O)O)ccc1O", "outcome": "inactive"}
{"smiles": "CC(C)(C)C(=O)CCl", "activity, negative = inhibition": "14.3%"}
{"smiles": "Cc1cccc(N)c1C", "outcome": "inactive"}
{"smiles": "N#Cc1cccc(C#N)c1", "outcome": "inactive"}
{"smiles": "C=C(C)C(=O)OCC(CC)CCCC", "note": "(stereo not given)", "activity, negative = inhibition": "5.03%"}
{"smiles": "CN(C)CCC#N", "outcome": "inactive"}
{"smiles": "COC(C)(C)CCCC(C)C/C=C/C(C)=C/C(=O)OC(C)C", "note": "(stereo not given)", "outcome": "inactive"}
{"smiles": "CC(=O)C1CCOC1=O", "note": "(stereo not given)", "activity, negative = inhibition": "14.5%"}
{"smiles": "Cc1cc(O)ccc1Cl", "outcome": "inactive"}
{"smiles": "Nc1ccc([As](=O)(O)O)cc1", "outcome": "inactive"}
{"smiles": "Nc1ncc([N+](=O)[O-])s1", "outcome": "inactive"}
{"smiles": "Cc1cccc(C)c1N", "outcome": "inactive"}
{"smiles": "O=C(O)C1C(C(=O)O)C2(Cl)C(Cl)=C(Cl)C1(Cl)C2(Cl)Cl", "note": "(stereo not given)", "outcome": "inactive"}
